The supplement of paper PMC13380429

Key:
[1] = tested on: Vero E6 infected with SARS-CoV-2; test: morphology score (similarity to uninfected cells); higher = more like uninfected cells; conditions: 24 h
[2] = tested on: Vero E6 infected with SARS-CoV-2; test: SARS-CoV-2 infection rate relative to infected DMSO; higher = more infection, active = 60 or less; conditions: 24 h

| SMILES | morphology score [1] | SARS-CoV-2 infection rate [2] |
| --- | --- | --- |
| Cc1nc(-c2ccc(OCC(C)C)c(C#N)c2)sc1C(=O)O [febuxostat] (10 µM) | 0.0407 | 118% (inactive) |
| C[C@@H](O)[C@H]1C(=O)N2C(C(=O)O)=C(S[C@@H]3CN[C@H](C(=O)Nc4cccc(C(=O)O)c4)C3)[C@H](C)[C@H]12 [ertapenem] (10 µM) | 0.126 | 106% (inactive) |
| CCN1C(C)(C)CC(Oc2ccc(C(=O)Nc3ccc(NC(=O)Nc4cc(C(C)(C)C)on4)cc3)nc2)CC1(C)C (10 µM) | -0.0181 | 101% (inactive) |
| O=C(Oc1ccccc1C(=O)O)c1ccccc1O [sasapyrine] (10 µM) | 0.0337 | 108% (inactive) |
| N[C@@H]1CCN(c2cccnc2)C1 (10 µM) | 0.0226 | 102% (inactive) |
| C[C@@H]1CCCN1CCc1cc2cc(-c3ccc(C#N)cc3)ccc2o1 (10 µM) | 0.44 | 80.5% (inactive) |
| CCCC(=O)Nc1ccc(OCC(O)CNC(C)C)c(C(C)=O)c1 (centres undefined) [acebutolol] (10 µM) | -0.0282 | 113% (inactive) |
| Cn1nc(-c2ccc(C(F)(F)F)cc2)nc2c(=O)n(C)c(=O)nc1-2 [walrycin-B] (0.833333 µM) | 0.4 | 86.5% (inactive) |
| Cc1c(F)cc(C(=O)NC2CC2)cc1-c1c(F)cn2c(C(C)(C)C)nnc2c1F (10 µM) | -0.202 | 108% (inactive) |
| COc1cc(C)nc(-n2nc(C)cc2OC)n1 [epirizole] (10 µM) | 0.0529 | 111% (inactive) |
| CN1CCCCC1Cn1cc(C(=O)c2cc([N+](=O)[O-])ccc2I)c2ccccc21 (centres undefined) (10 µM) | 0.612 | 72.5% (inactive) |
| CCCn1c(=O)c2[nH]c(C3CCCC3)nc2n(CCC)c1=O (10 µM) | 0.0194 | 105% (inactive) |
| O=c1n(CC2CO2)c(=O)n(CC2CO2)c(=O)n1CC1CO1 (centres undefined) [teroxirone] (10 µM) | -0.0418 | 115% (inactive) |
| Nc1nc2c(ncn2COC(CO)CO)c(=O)[nH]1 [ganciclovir] (10 µM) | 0.108 | 97% (inactive) |
| CNC(=O)Nc1ccc(-c2nc(N3CC4CCC(C3)O4)c3cnn(C4CCC5(CC4)OCCO5)c3n2)cc1 (0.833333 µM) | -0.104 | 100% (inactive) |
| CN1CCN(c2ccc3[nH]c(-c4ccc5[nH]c(-c6ccc(O)cc6)nc5c4)nc3c2)CC1 [pibenzimol] (10 µM) | 0.0018 | 110% (inactive) |
| CC(C)=CCC[C@]1(C)C=Cc2c(O)c3c(c(CC=C(C)C)c2O1)O[C@]12C(=C[C@@H]4C[C@H]1C(C)(C)O[C@@]2(C/C=C(/C)C(=O)O)C4=O)C3=O [gambogic-acid] (10 µM) | 0.0235 | 106% (inactive) |
